# Measured values published in article PMC4336329 (PLoS ONE, 2015).
# Screen size: about 310,000 compounds; about 14,000 (4.5%) showed an effect of 50% or more. The effect is printed as a negative number. Many of the other results were omitted from the sample, so strong results are more common in it than they were.
# Molecular target: human ether-à-go-go-related gene (hERG) potassium channel (human, UniProt Q12809)
# Test: primary screen, population patch clamp on CHO cells stably expressing hERG; higher = less effect of the substance
# 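Also: peak tail current of the secondary pulse compared with the same well before compound.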
# Sequence of human ether-à-go-go-related gene (hERG) potassium channel (Q12809 whole entry, looked up): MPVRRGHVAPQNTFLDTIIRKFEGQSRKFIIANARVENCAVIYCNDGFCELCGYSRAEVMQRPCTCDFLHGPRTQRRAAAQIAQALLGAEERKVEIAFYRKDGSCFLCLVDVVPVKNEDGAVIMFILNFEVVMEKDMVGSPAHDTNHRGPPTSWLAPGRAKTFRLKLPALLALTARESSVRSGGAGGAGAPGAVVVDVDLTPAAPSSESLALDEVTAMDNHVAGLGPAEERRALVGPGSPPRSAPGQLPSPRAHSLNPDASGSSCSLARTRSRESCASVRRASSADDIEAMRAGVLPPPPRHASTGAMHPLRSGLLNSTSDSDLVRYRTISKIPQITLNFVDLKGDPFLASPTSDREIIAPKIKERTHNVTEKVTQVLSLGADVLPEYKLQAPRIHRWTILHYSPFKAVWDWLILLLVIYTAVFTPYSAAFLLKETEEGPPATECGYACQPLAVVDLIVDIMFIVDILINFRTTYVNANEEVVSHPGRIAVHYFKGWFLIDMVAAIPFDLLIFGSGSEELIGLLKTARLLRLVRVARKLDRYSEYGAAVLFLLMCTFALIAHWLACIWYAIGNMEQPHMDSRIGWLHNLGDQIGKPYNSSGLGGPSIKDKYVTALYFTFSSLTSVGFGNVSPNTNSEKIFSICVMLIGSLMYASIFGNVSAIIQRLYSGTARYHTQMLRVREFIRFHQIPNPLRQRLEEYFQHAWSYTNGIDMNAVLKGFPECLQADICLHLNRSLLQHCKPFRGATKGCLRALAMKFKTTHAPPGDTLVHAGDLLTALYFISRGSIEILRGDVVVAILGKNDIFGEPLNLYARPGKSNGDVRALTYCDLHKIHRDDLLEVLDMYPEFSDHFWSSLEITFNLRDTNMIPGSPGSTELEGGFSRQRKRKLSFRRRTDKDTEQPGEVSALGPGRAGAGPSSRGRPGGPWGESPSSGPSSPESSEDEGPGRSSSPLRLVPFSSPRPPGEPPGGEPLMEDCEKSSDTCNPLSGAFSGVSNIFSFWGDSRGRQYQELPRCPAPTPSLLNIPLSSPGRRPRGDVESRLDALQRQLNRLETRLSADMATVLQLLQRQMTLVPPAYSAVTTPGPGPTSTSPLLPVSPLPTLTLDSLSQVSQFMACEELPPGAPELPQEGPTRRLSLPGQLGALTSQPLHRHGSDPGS
row,Compound,"hERG current change (%, negative = inhibition) at 10uM"
1,O=C(c1cccc(F)c1)N1CCC2(CC1)NCCc1[nH]cnc12,6.92%
2,CN(C)C1(CNC(=O)c2cccc(S(=O)(=O)NCc3ccccc3)c2)CCCCC1,-49.5%
3,COc1ccc(-c2nnnn2C)cc1S(=O)(=O)NCc1ccccc1,-13.9%
4,O=c1[nH]c2cc3c(cc2cc1CN(Cc1cccnc1)C(=S)NCc1ccco1)OCCO3,-5.62%
5,Cc1ccccc1NC(=O)CSc1nc2ccccc2c(=O)n1C,1.39%
6,NC(=O)c1sc2nc(-c3ccccc3)ccc2c1N,18.7%
7,Cc1cc(OCC(=O)N2CCOCC2)c(C(C)C)cc1Cl,-4.17%
8,CCC(Cc1ccccc1)NC(=O)CCc1ccccc1 (stereo not shown),13.5%
9,O=C(NCCN1CCN(C(=O)c2cccc(Br)c2)CC1)C(=O)Nc1ccc(Br)cc1,-42.1%
10,CS(=O)(=O)N1CCc2cc(C(=O)Nc3ccccc3)ccc21,-1.25%
11,COc1cc(CNc2ncc(-c3ccc(Br)cc3)n2C)cc(OC)c1O.O=C(O)C(=O)O,-60.5%
12,Cc1ccc(Cl)cc1N1CCN(CC(=O)Nc2ccc(CN3CCCCC3)cc2)CC1.Cl,-71.1%
13,CCOc1ccc(N(CC(=O)NC2CCCC2)C(=O)CCC(=O)Nc2ccccn2)cc1,-56.2%
14,COC(=O)C1=C(C)N(c2cccc3ccccc23)C(=O)C1,-6.64%
15,Cc1nc2nc(COc3ccccc3)[nH]n2c(=O)c1Cc1ccccc1,0.308%
16,Nc1nccnc1C(=O)OCC(=O)c1ccc[nH]1,-0.119%
17,O=C(OCn1nnc2ccccc2c1=O)c1cc(-c2ccccc2)nc2ccccc12,6.74%
18,Cc1cccc(NCC(=O)N/N=C\c2cccc(Oc3ccccc3)c2)c1,20.1%
19,Cc1ccc(S(=O)(=O)N(C)C)cc1NC(=O)CN1C(=O)NC(Cc2ccccc2)C1=O (stereo not shown),8.61%
20,Br.CC(C)(C)c1ccc(C2=CSC3=NCCN23)cc1,-55.8%
21,CCOC(=O)C1=C(C)OC(N)=C(C#N)C1c1cccs1 (stereo not shown),8.62%
22,Cc1ccccc1-c1nc(CN2CCCC(C(=O)NCc3cccnc3)C2)c(C)o1 (stereo not shown),-64%
23,O=C(Nc1cccnc1)c1cc2cc(Br)ccc2o1,8.93%
24,Cn1c(N)c(C(=O)COC(=O)c2ccc(Cl)c(S(=O)(=O)N3CCCC3)c2)c(=O)n(C)c1=O,-43.9%
25,Cc1ccc(-c2nnc(OCCN3CCOCC3)c3ccccc23)cc1,-43.4%
26,COc1ccc(C(CNC(=O)COc2ccc(Br)cc2F)N2CCCC2)cc1 (stereo not shown),-78.6%

row,Compound,"hERG current change (%, negative = inhibition) at 10uM"
1,COc1cccc(CNC(=O)Cc2ccc(Br)cc2)c1,5.59%
2,CCN(CC)c1ccc(/C=N/O)cc1,18.3%
3,Cc1ccc(C(=O)CN(CCCC(N)=O)S(=O)(=O)c2ccc([N+](=O)[O-])cc2)cc1,-66.7%
4,COc1ccccc1-c1nc2n(n1)C(c1cccs1)C(C(=O)Nc1cccnc1)=C(C)N2 (stereo not shown),-31.7%
5,Clc1ccc(SCc2cn3ccccc3n2)cc1,-18.1%
6,O=C(NCCCN1CCN(CCCNC(=O)c2cccc(Cl)c2)CC1)c1cccc(Cl)c1,-74.4%
7,COc1ccc(S(=O)(=O)Nc2cccc(S(=O)(=O)NC3=NCCC3)c2)cc1[N+](=O)[O-],18.6%
8,O=C(/C(C=Nc1ccc(Br)cc1)=C(/O)c1ccco1)C(F)(F)F,-52.6%
9,Cc1ccccc1C(=O)N1CCN(c2ccc([N+](=O)[O-])c(N3CCOCC3)c2)CC1,-16.3%
10,CCN(CC)CCN(Cc1cc2cc3c(cc2[nH]c1=O)OCCO3)C(=S)NCC(C)C,-4.96%
11,COc1cc(OC)c(N2CC34C=CC(O3)C(C(=O)O)C4C2=O)cc1Cl (stereo not shown),4.99%
12,Cc1ccccc1C(=O)N1CCC(C(=O)OCc2nc(N)nc(Nc3ccccc3)n2)CC1,-33.6%
13,O=C(Nc1ccc(F)cc1)Nc1ccc2ccccc2n1,14.2%
14,COc1ccc(S(=O)(=O)Nc2ccccc2C(=O)Nc2nc(-c3ccc(F)cc3)cs2)cc1OC,-51.7%
15,Br.CCn1c(=N)n(CC(=O)C23CC4CC(CC(C4)C2)C3)c2ccccc21,-32.3%
16,CN(C)C1=NCCN1CCCC1CCCCC1,-38.6%
17,Cc1ccc(C)c(S(=O)(=O)N/N=C/c2cccnc2)c1,7.65%
18,CCOC(=O)N1CCN(C(=O)/C(=C/c2ccc(F)cc2)NC(=O)c2ccccc2)CC1,-48.5%
19,O=C(c1cc(=O)[nH]c2ccccc12)N1CCN(c2cccc(C(F)(F)F)c2)CC1,-27.1%
20,CCOc1ccc(C(=O)NC(=S)Nc2ccccn2)cc1[N+](=O)[O-],-2.48%
21,C=CCn1c(O)c(C(CC)=Nc2cccc(C(=O)O)c2)c(=O)[nH]c1=O,11.6%
22,CCOc1nc2ccccc2cc1C=O,-5.31%
23,CC(=O)N(CCC(Cc1ccccc1)c1ccc2c(c1)OCO2)Cc1ccccc1F (stereo not shown),7.53%
24,COc1cccc(C(=O)C2CCCN(Cc3cnn(C(C)C)c3)C2)c1 (stereo not shown),-43.6%
25,CCCCN(CC)Cc1ccc(CNC(=O)Nc2ccccc2)o1,-9.65%
26,COCCN(C(=O)c1csnn1)C(C(=O)NC1CCCCC1)c1ccccc1F (stereo not shown),3.83%
